Compounds with a hit are over-represented: about 9.4% of the library has one in this group of screens.
IMPase inh – cell-permeable inhibitors of inositol monophosphatase (IMPase) | CHO-M1 cells, IP1 accumulation, HTRF TR-FRET ratio | inhibition (IP1 accumulation), % at 46.1 µM | P97697 | 120,000 tested, under 10 active; active means well fitted curve in the direction sought with a large enough effect in the signal ratio, not every such curve was filed as active; inconclusive means small, poorly fitted or top-dose-only effect, or a change in a side signal; inactive means no such curve, though single readings can be large or run the other way; the % refers to the signal ratio;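 further: cells stimulated with carbachol in lithium chloride buffer; higher means more IMPase inhibition seen as more IP1 and lower FRET ratio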
Target sequence (P97697 whole entry, looked up): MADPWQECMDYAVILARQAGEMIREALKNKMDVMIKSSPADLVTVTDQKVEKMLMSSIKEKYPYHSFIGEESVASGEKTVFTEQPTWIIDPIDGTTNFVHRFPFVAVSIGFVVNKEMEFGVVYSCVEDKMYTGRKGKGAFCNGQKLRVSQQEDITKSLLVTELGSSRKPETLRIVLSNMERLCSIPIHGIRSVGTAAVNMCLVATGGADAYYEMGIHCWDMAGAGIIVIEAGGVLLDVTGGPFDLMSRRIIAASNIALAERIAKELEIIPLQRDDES
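Carbachol-driven Gq signalling in CHO-M1 cells (2000/well) generates IP1. Compounds that block IMPase raise IP1 and so reduce the FRET signal from Eu-anti-IP1 and d2-IP1 after a 10 min room-temperature lysis.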
HPGD inh – inhibitors of human 15-hydroxyprostaglandin dehydrogenase (HPGD); P15428; purified HPGD, NADH fluorescence kinetic, PGE2 substrate; Potency, µM, hits mostly inhibitors; actives 4.3% (n = 150,000); AID 894; active means well fitted inhibition curve with a large enough effect, not every such curve was filed as active; inconclusive means small, poorly fitted or top-dose-only effect, or another doubt; inactive means no such curve, though single readings can be large or run the other way
Target sequence (P15428 whole entry, looked up): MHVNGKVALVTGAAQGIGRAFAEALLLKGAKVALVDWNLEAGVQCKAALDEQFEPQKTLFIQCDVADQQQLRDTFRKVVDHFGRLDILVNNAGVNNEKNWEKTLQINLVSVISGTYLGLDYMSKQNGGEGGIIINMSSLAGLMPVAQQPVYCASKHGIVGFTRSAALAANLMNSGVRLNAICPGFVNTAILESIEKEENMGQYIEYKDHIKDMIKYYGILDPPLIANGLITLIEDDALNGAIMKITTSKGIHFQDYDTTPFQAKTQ
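NADH formation kinetics: reaction with 30 uM PGE2 and 1 mM NAD+ (final), 20 nM enzyme, Tris-HCl pH 8 with Tween 20, after 15 min compound preincubation at room temperature. Fluorescence change, last versus first of five reads.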
ALDH1A1 block – ALDH1A1 (human) enzyme inhibition | Potency, µM (highest dose often 75.3 µM), usual class: inhibitors | actives 7.3% (n = 220,000) | Purified ALDH1A1, NADH fluorescence, propionaldehyde substrate; active means well fitted inhibition curve with a large enough effect, not every such curve was filed as active; inconclusive means small, poorly fitted or top-dose-only effect, or another doubt; inactive means no such curve, though single readings can be large or run the other way
IMPase Li inh – IMPase inhibition in cells with lithium potentiation; CHO-M1 cells, IP1 TR-FRET (IP-One), carbachol + lithium; actives 0.35% (n = 210,000); AID 1457; Potency, µM (series often up to 59.4 µM), hits mostly inhibitors;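 further: IP1 builds up when IMPase is blocked and the TR-FRET signal falls; nearly all actives have a fitted effect of over 50% in size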
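Test compounds were applied to CHO-M1 cells previously cultured for 16–30 h at 2000 per well. A small lithium amount accompanied them; after 30 min at 37C, IP1 was quantified by TR-FRET.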
HTT ATP protect – cytoprotection in Huntington HTT-Q103 PC12 cell model. PC12 HTT-Q103 induced, cytoprotection, ATP luminescence, 40 h. Potency, µM (series often up to 56.4 µM), hits mostly activators. actives 0.14% (n = 230,000). AID 1471; further: nearly all actives have a fitted effect of over 45% in size
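Compounds were screened for protection of PC12 cells against cell death after tebufenozide induction (100 nM final) of mutant Huntingtin exon 1 (Q103) fused to GFP.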
HTT aggregate – mutant huntingtin aggregation inhibition. actives 1.1% (n = 220,000). AID 1688. Potency, µM (titrated, usually from 46.1 µM), actives largely listed as inhibitors. PC12 HttQ103-GFP aggregates, Acumen cytometry, 40 h; further: nearly all actives have a fitted effect of over 60% in size
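Inducible Q103 Huntingtin exon 1–GFP PC12 line, 1500 cells/well in phenol red free DMEM with 5% equine and 5% calf serum. Tebufenozide 100 nM induced expression; compounds titrated; aggregates quantified by cytometry.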
Of the large screens only hits and unclear results are named; the others gave an inactive call. Unless noted, the call rests on the fitted dose curve; in most records, active means well fitted curve in the direction sought with a large enough effect; inconclusive means small, poorly fitted or top-dose-only effect, or another doubt; inactive means no such curve, though single readings can be large; an effect the other way counts as inactive or inconclusive.

O=C(CSc1nc2ncc(Cl)cc2[nH]1)c1ccc2c(c1)OCO2	none (no result: IMPase inh, HPGD inh, ALDH1A1 block, IMPase Li inh)
CCC(=O)CC(NC(=O)OC)c1ccc(F)cc1 (configuration not stated)	none (no result: IMPase inh, HPGD inh, IMPase Li inh, HTT aggregate)
CCCCC(=O)Nc1ccc(NC(=S)NC(=O)CC)cc1OC	HPGD inh inconclusive, ALDH1A1 block inconclusive (no result: IMPase inh)
COc1ccc(C(=O)OCC(=O)c2c(N)n(C)c(=O)n(C)c2=O)cc1OC	IMPase Li inh inconclusive (no result: IMPase inh, HPGD inh)
CC(=O)/C(CN1CCCCC1)=N\O	ALDH1A1 block 3.5µM, HTT aggregate inconclusive
CCCCC(=O)Nc1ccc(NC(=S)NC(=O)c2cccs2)cc1OC	ALDH1A1 block 20µM (no result: IMPase inh)
CC(=O)NCc1ccc(C(=O)CCl)s1	ALDH1A1 block 0.14µM, HTT aggregate inconclusive (no result: IMPase inh, HPGD inh)
FC(F)(F)c1ccccc1NC(=S)Nc1cccc(Cl)c1	none (no result: IMPase inh, HPGD inh)
CS(=O)(=O)c1ccc2nc(NC(=O)CCC(=O)c3cccs3)sc2c1	HTT aggregate 0.79µM
COc1cccc(/C=N/NC(=O)C(=O)NCc2cccnc2)c1OC	ALDH1A1 block 16µM (no result: IMPase inh, HPGD inh)
CCOC(=O)C1(C)/C(=N/Nc2ccccc2Cl)C(=O)C(=O)N1c1ccccc1 (configuration not stated)	HPGD inh 40µM, ALDH1A1 block 0.22µM, HTT aggregate inconclusive
Fc1cccc(Cc2noc(CN3CCCN(C4Cc5ccccc5C4)CC3)n2)c1	ALDH1A1 block 3.5µM (no result: IMPase inh, HPGD inh)
COc1ccc(N2C(=O)CC(Sc3nc4ccccc4s3)C2=O)cc1 (configuration not stated)	ALDH1A1 block 7.9µM, HTT aggregate 32µM (no result: IMPase inh, HPGD inh)
NCCSC1CC(=O)N(Cc2ccc(F)cc2)C1=O (configuration not stated)	ALDH1A1 block 2.2µM (no result: IMPase inh, HPGD inh, HTT ATP protect)
O=C(CCC1N=C2c3ccccc3N=C(SCc3ccccc3Cl)N2C1=O)N1CCN(c2ccccc2)CC1 (configuration not stated)	none (no result: HPGD inh, ALDH1A1 block, IMPase Li inh, HTT ATP protect, HTT aggregate)
CC(=O)c1ccc(Nc2c3c(c(C#N)c4nc5ccccc5n24)CCC3)cc1	none
Nc1c(C(=O)O)cnc2c(-c3ccc(Cl)cc3)cnn12	ALDH1A1 block inconclusive (no result: IMPase inh, HPGD inh)
CCCCOc1ncnc2c1[nH]c1ccc(F)cc12	HTT aggregate 3.2µM
COc1cnc(-c2ccccn2)nc1Sc1ccc(F)cc1	ALDH1A1 block 7.9µM, HTT aggregate inconclusive (no result: IMPase inh, HPGD inh)
O=C(Cc1ccc(Cl)cc1)c1c[nH]c(C(=O)NCc2cccnc2)c1	HTT aggregate 18µM (no result: IMPase inh, HPGD inh)
OC(Cc1ccccc1)(Cc1ccccc1)c1ccccc1	none (no result: IMPase inh, HTT aggregate)
O=C(c1ccccc1)N1CCC(c2nc(-c3ccc(S(=O)(=O)NCC4CCCO4)cc3)no2)CC1 (configuration not stated)	ALDH1A1 block inconclusive, HTT aggregate 6.3µM
CCc1nc2sc3c(N4CCC(C)CC4)ncnc3c2c2c1CCCC2	none (no result: HPGD inh, ALDH1A1 block, IMPase Li inh, HTT ATP protect, HTT aggregate)
Cc1ccc(-c2nc3ncccc3o2)cc1NC(=O)c1ccccc1Br	none (no result: HPGD inh, ALDH1A1 block, IMPase Li inh, HTT ATP protect, HTT aggregate)
OCC1(CO)COC(c2ccccc2)=N1	none (no result: IMPase inh, HPGD inh)
CCOc1ccc2nc(SCC(=O)NCc3ccco3)sc2c1	HPGD inh 22.4µM
O=c1c2nnn(Cc3ccc(Cl)cc3)c2ncn1Cc1ccc(F)cc1	HPGD inh 28µM
Cc1ccc(OCCCN2C(=O)C(=O)c3cccc(C)c32)cc1	HPGD inh 18µM, ALDH1A1 block 0.071µM
CCN(C(=O)c1cccs1)c1nnc(-c2ccncc2)s1	none
CCn1cc(/C=N/O)c(C)n1	HTT aggregate inconclusive
CCN(CC)C(=S)SCC(=O)c1ccc(F)cc1	ALDH1A1 block inconclusive
COc1ccc(-c2nc3c4ccccc4ccn3c2CN2CCOCC2)cc1OC	none (no result: IMPase inh, HPGD inh, ALDH1A1 block, IMPase Li inh)
N#C/C(=C/c1ccc(N2CCOCC2)o1)c1ccc(Br)cc1	HPGD inh inconclusive, ALDH1A1 block 15.8µM, HTT aggregate inconclusive
CN(C)c1ccc(C2C3C(=O)NC(=O)C3ON2c2ccc(Cl)cc2)cc1 (configuration not stated)	ALDH1A1 block 25.1µM
CCOc1ccc(N2C(=O)CC(SCCN)C2=O)cc1 (configuration not stated)	ALDH1A1 block 3.2µM
COc1ccc(CCCn2ncc3c2nc(N)n2nc(-c4ccco4)nc32)cc1	HPGD inh inconclusive (no result: IMPase inh, HTT aggregate)
CCC1=C2CC[C@H]3C(=O)N(CC)C(=O)[C@H]3[C@H]2[C@@]2(C)C(=NCCc3c[nH]c4ccccc34)OC(=O)N2C1=O	HTT ATP protect inconclusive (no result: IMPase inh, HTT aggregate)
COC(=O)c1ccccc1OCC(=O)N1CCN(c2ccc(F)cc2)CC1	none
CC(=O)N(C)Cc1ccc(C(=O)CCl)cc1	ALDH1A1 block 0.71µM (no result: IMPase inh, HPGD inh)
Cc1ccc(S(=O)(=O)N2CCN(C(=O)C3Cc4ccccc4CN3C(=O)c3ccco3)CC2)cc1 (configuration not stated)	ALDH1A1 block 8.91µM
COc1ccc(-n2c(Cc3cccn3C)nnc2SCC(=O)Nc2cccc(F)c2)cc1	ALDH1A1 block 12.6µM
O=S(=O)(Nc1ccc2c(c1)OCCO2)c1ccc(Br)s1	HTT aggregate 13µM
O=C(c1ccccc1)N1CCCCC(Sc2nnnn2-c2ccccc2)C1=O (configuration not stated)	ALDH1A1 block 3.5µM
Cc1sc2ncnc(SC(C)C(=O)N3c4ccccc4Sc4ccccc43)c2c1C (configuration not stated)	none
O=C(NC1(O)C(=O)c2ccccc2C1=O)c1ccccc1	ALDH1A1 block 1.4µM, HTT aggregate inconclusive
Cc1cccc(OCCn2c(-c3ccc(Cl)cc3)nc3ccccc3c2=O)c1C	none (no result: HPGD inh, ALDH1A1 block, IMPase Li inh, HTT ATP protect, HTT aggregate)

Screening data (PubChem)
